Measured values: PubChem BioAssay (EPA / NIEHS)
Active and inactive are the calls of the source. The calls were made as follows: active = hit-call score of the fitted dose curve at least 0.9, where 1 is the maximum; inactive = score below 0.9.

Read-out: Glutamate-cysteine ligase regulatory (GCLM), GCLM (gene 2730)
Assay: LTEA_HepaRG_GCLM: Life Technologies and Expression Analysis (LTEA) Assay for Glutamate-cysteine ligase regulatory (GCLM) using HepaRG (AID 2283500)
Settings: mRNA level, 48 h; actives raise or lower the signal
Outline: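 Differentiated human HepaRG cells exposed 48 h in serum-free induction medium to 8-point half-log concentrations (top 100 uM, 0.5% DMSO), in duplicate. GCLM mRNA quantified by qRT-PCR, normalized to ACTB, GAPDH, POLR2A; bidirectional fitting versus DMSO.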

Structure (SMILES)	outcome	AC50
c1ccc2n[nH]nc2c1	inactive	–
Cc1oc2c(NC(=O)c3c(Cl)cccc3Cl)cccc2c1C(C)(C)O	–	50 µM (active)
Cc1cc(F)ccc1-c1cc(N2CC[C@@H](O)[C@H]2CO)ncc1N(C)C(=O)C(C)(C)c1cc(C(F)(F)F)cc(C(F)(F)F)c1	–	46.7 µM (active)
CC(C)(c1cc(Br)c(O)c(Br)c1)c1cc(Br)c(O)c(Br)c1	inactive	–
CN1C(=O)N(c2ccccc2Br)Cc2cnc(Nc3ccc4c(c3)OCC(CO)O4)nc21 (stereo unspecified)	inactive	–
CCOC(=O)O[C@H](C)OC(=O)c1ccc2c(c1)cc(C(=O)NC1CCN(C(C)C)CC1)n2Cc1cc(-c2ccc(Cl)s2)on1	inactive	–
CCCCCCCCOC(=O)c1cc(O)c(O)c(O)c1	inactive	–
CN(C)c1ccc(C(=C2C=CC(=[N+](C)C)C=C2)c2ccc(N(C)C)cc2)cc1	–	95.3 µM (active)
COc1ccc2cc(S(=O)(=O)N[C@H](CC(=O)N[C@H](Cc3ccc(CN4[C@H](C)CCC[C@@H]4C)cc3)C(=O)N(C)C(C)C)c3ccc4c(c3)OCO4)ccc2c1	–	78 µM (active)
CCN(Cc1cccc(S(=O)(=O)O)c1)c1ccc(C(=C2C=CC(=[N+](CC)Cc3cccc(S(=O)(=O)O)c3)C=C2)c2ccccc2S(=O)(=O)[O-])cc1	inactive	–
Oc1ccc2ccccc2c1	inactive	–
Clc1cc(Cl)c2c(c1)N=C1CCCCCN1C2	inactive	–
CC(C)(O)c1ccc(CNC(=O)c2cccnc2Oc2ccc3nonc3c2)cc1	inactive	–
O=C(O)Cn1c(=O)n(Cc2ccc(Br)cc2F)c(=O)c2ccc(Cl)cc21	inactive	–
CC/C(=C(/CC)c1ccc(O)cc1)c1ccc(O)cc1	inactive	–
COc1cc(C(=O)NC2CCN(C)CC2)ccc1Nc1ncc2c(n1)N(C1CCCC1)CC(F)(F)C(=O)N2C	inactive	–
CCN(CC)C(=O)c1cc(S(=O)(=O)Cc2ccccc2)c(N2CCC(c3ccccc3)CC2)cc1N(CC)CCN(C)C	inactive	–
CC[C@@H]1C[C@H](N(Cc2cc(C(F)(F)F)cc(C(F)(F)F)c2)C(C)=O)c2cc(C(F)(F)F)ccc2N1C(=O)OC(C)C	inactive	–
c1ccc2ccccc2c1	inactive	–

Structure (SMILES)	outcome	AC50
CCCCCCCCCCCO	inactive	–
Cc1ccc(C(C)C)cc1	inactive	–
OC12N=C(c3ccccc3)SC1Cc1cc(Cl)ccc12 (stereo unspecified)	–	25.1 µM (active)
CN(C)C(=O)C1(N2CCCCC2)CCN(CC[C@@]2(c3ccc(Cl)c(Cl)c3)CN(C(=O)c3ccccc3)CCO2)CC1	–	88.3 µM (active)
O=CCCCC=O	–	0.236 µM (active)
NCc1cccc(C2CCN(C(=O)c3ccc(C#Cc4ccccc4F)o3)CC2)c1	inactive	–
COc1cccc([C@H](O)C2CCN(CCc3ccc(F)cc3)CC2)c1OC	inactive	–
CC(C)(C)c1csc(-c2cc3cc(OCc4ccccc4CC(=O)O)ccc3o2)n1	–	85.4 µM (active)
O=c1[nH]sc2ccccc12	inactive	–
O=c1c(-c2ccc(O)cc2)coc2cc(O)cc(O)c12	inactive	–
CCCCCCCC[Si](OCC)(OCC)OCC	inactive	–
CCCCOC(=O)CC(CC(=O)OCCCC)(OC(C)=O)C(=O)OCCCC	inactive	–
CCCCCCCCN(C)CCCCCCCC	inactive	–
CC[C@H](NC(=O)c1cc(F)ccc1NS(=O)(=O)c1cccc2cccnc12)c1ccccc1	inactive	–
CCCCCCCCCCCC[N+](C)(C)C	–	84.1 µM (active)
O=C1CCC(C2CCCCC2)CC1	inactive	–
O=C1c2ccccc2C(=O)N1CCc1noc(-c2ccc(CN3CCCCCC3)s2)n1	inactive	–
CC1=CC(=O)/C(=C(/C)O)C(=O)O1	inactive	–
CCO[Si](CCCNC(N)=O)(OCC)OCC	inactive	–

Read-out: Glutathione S-transferase M3 (GSTM3), GSTM3 (gene 2947)
Assay: LTEA_HepaRG_GSTM3: Life Technologies and Expression Analysis (LTEA) Assay for Glutathione S-transferase M3 (GSTM3) using HepaRG (AID 2283501)
Settings: mRNA level, 48 h; actives raise or lower the signal
Outline: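 Differentiated HepaRG cells in serum-free induction medium were exposed in duplicate for 48 h to 8 half-log concentrations up to 100 uM in 0.5% DMSO. GSTM3 mRNA was measured by TaqMan qRT-PCR, normalized to ACTB/GAPDH/POLR2A, and fitted bidirectionally versus DMSO.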

Structure (SMILES)	outcome	AC50
c1ccc2n[nH]nc2c1	inactive	–
Cc1oc2c(NC(=O)c3c(Cl)cccc3Cl)cccc2c1C(C)(C)O	–	34.4 µM (active)
Cc1cc(F)ccc1-c1cc(N2CC[C@@H](O)[C@H]2CO)ncc1N(C)C(=O)C(C)(C)c1cc(C(F)(F)F)cc(C(F)(F)F)c1	inactive	–
CC(C)(c1cc(Br)c(O)c(Br)c1)c1cc(Br)c(O)c(Br)c1	inactive	–
CN1C(=O)N(c2ccccc2Br)Cc2cnc(Nc3ccc4c(c3)OCC(CO)O4)nc21 (stereo unspecified)	inactive	–
CCOC(=O)O[C@H](C)OC(=O)c1ccc2c(c1)cc(C(=O)NC1CCN(C(C)C)CC1)n2Cc1cc(-c2ccc(Cl)s2)on1	inactive	–
CCCCCCCCOC(=O)c1cc(O)c(O)c(O)c1	inactive	–
CN(C)c1ccc(C(=C2C=CC(=[N+](C)C)C=C2)c2ccc(N(C)C)cc2)cc1	–	7.35 µM (active)
COc1ccc2cc(S(=O)(=O)N[C@H](CC(=O)N[C@H](Cc3ccc(CN4[C@H](C)CCC[C@@H]4C)cc3)C(=O)N(C)C(C)C)c3ccc4c(c3)OCO4)ccc2c1	–	22.5 µM (active)
CCN(Cc1cccc(S(=O)(=O)O)c1)c1ccc(C(=C2C=CC(=[N+](CC)Cc3cccc(S(=O)(=O)O)c3)C=C2)c2ccccc2S(=O)(=O)[O-])cc1	inactive	–
Oc1ccc2ccccc2c1	inactive	–
Clc1cc(Cl)c2c(c1)N=C1CCCCCN1C2	inactive	–
CC(C)(O)c1ccc(CNC(=O)c2cccnc2Oc2ccc3nonc3c2)cc1	inactive	–
O=C(O)Cn1c(=O)n(Cc2ccc(Br)cc2F)c(=O)c2ccc(Cl)cc21	inactive	–
CC/C(=C(/CC)c1ccc(O)cc1)c1ccc(O)cc1	inactive	–
COc1cc(C(=O)NC2CCN(C)CC2)ccc1Nc1ncc2c(n1)N(C1CCCC1)CC(F)(F)C(=O)N2C	–	3.73 µM (active)
CCN(CC)C(=O)c1cc(S(=O)(=O)Cc2ccccc2)c(N2CCC(c3ccccc3)CC2)cc1N(CC)CCN(C)C	inactive	–
CC[C@@H]1C[C@H](N(Cc2cc(C(F)(F)F)cc(C(F)(F)F)c2)C(C)=O)c2cc(C(F)(F)F)ccc2N1C(=O)OC(C)C	inactive	–
c1ccc2ccccc2c1	inactive	–

Structure (SMILES)	outcome	AC50
CCCCCCCCCCCO	inactive	–
Cc1ccc(C(C)C)cc1	inactive	–
OC12N=C(c3ccccc3)SC1Cc1cc(Cl)ccc12 (stereo unspecified)	inactive	–
CN(C)C(=O)C1(N2CCCCC2)CCN(CC[C@@]2(c3ccc(Cl)c(Cl)c3)CN(C(=O)c3ccccc3)CCO2)CC1	–	27.3 µM (active)
O=CCCCC=O	inactive	–
NCc1cccc(C2CCN(C(=O)c3ccc(C#Cc4ccccc4F)o3)CC2)c1	inactive	–
COc1cccc([C@H](O)C2CCN(CCc3ccc(F)cc3)CC2)c1OC	–	72.9 µM (active)
CC(C)(C)c1csc(-c2cc3cc(OCc4ccccc4CC(=O)O)ccc3o2)n1	–	37.7 µM (active)
O=c1[nH]sc2ccccc12	inactive	–
O=c1c(-c2ccc(O)cc2)coc2cc(O)cc(O)c12	inactive	–
CCCCCCCC[Si](OCC)(OCC)OCC	inactive	–
CCCCOC(=O)CC(CC(=O)OCCCC)(OC(C)=O)C(=O)OCCCC	inactive	–
CCCCCCCCN(C)CCCCCCCC	inactive	–
CC[C@H](NC(=O)c1cc(F)ccc1NS(=O)(=O)c1cccc2cccnc12)c1ccccc1	inactive	–
CCCCCCCCCCCC[N+](C)(C)C	–	93.9 µM (active)
O=C1CCC(C2CCCCC2)CC1	inactive	–
O=C1c2ccccc2C(=O)N1CCc1noc(-c2ccc(CN3CCCCCC3)s2)n1	inactive	–
CC1=CC(=O)/C(=C(/C)O)C(=O)O1	inactive	–
CCO[Si](CCCNC(N)=O)(OCC)OCC	inactive	–
